Experimental data as given in article PMC4242493, “Sequence specificity incompletely defines the genome-wide occupancy of Myc”.
Whole data set: some 33,000 sequences, median “normalized occupancy” near 0.075, cut for the highest 2% near 0.095. This excerpt belongs to a sample that is enriched for the highest values.

Target: MaxL homodimer (Homo sapiens, UniProt P61244 1-160)
Test: universal protein-binding microarray (PBM); PBS-based mixture, 10 nM His-tagged protein dimer, 2% milk, 200 ng/uL BSA, 50 ng/uL salmon testes DNA, 0.02% TX-100; detection with Alexa 488 anti-His antibody;; high values mean tight binding
Details: protein: recombinant; tags: C-terminal His-tag (pET21a); chain copies: 2; dsDNA, one strand shown
Method in brief: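 Arrays of the 'all 10-mer' universal design (Agilent 4 x 44 K) were exposed to 10 nM His-tagged protein dimer, stained with 10 ng/μL fluorophore-conjugated anti-His antibody and read on a GenePix 4400A to give a fluorescence intensity for each 8-mer. Binding occupancy is each intensity divided by the highest-ranked intensity.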

MaxL homodimer, sequence (P61244 whole entry): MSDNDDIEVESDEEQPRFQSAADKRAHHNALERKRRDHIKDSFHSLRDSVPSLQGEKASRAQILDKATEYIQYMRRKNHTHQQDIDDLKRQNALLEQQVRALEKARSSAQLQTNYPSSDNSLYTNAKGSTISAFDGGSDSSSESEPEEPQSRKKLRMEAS

| Sequence | binding signal [normalized occupancy] |
| --- | --- |
| GCATTAGC | 0.0727 |
| CAACGTTC | 0.0755 |
| AATGTGCG | 0.0957 |
| AACGCGCA | 0.078 |
| ACTAACCT | 0.0752 |
| ACATGAAG | 0.0842 |
| AAGTGCAG | 0.0763 |
| AAAGTGGT | 0.0721 |
| ATCACATG | 0.158 |
| AAGAAGGC | 0.0751 |
| AAGCATGA | 0.101 |
| AAAGCATG | 0.104 |
| AGATGCAT | 0.0784 |
| AACGTACT | 0.0746 |
| AGCATGAG | 0.102 |
| GAAGTTAC | 0.0721 |
| CATGGGGA | 0.1 |
| ACTTGACG | 0.0741 |
| AAATGGGG | 0.0777 |
| GTGCTGAA | 0.0776 |
| CGGAGGTA | 0.0743 |
| ATCCACGC | 0.109 |
| AAATGCGG | 0.0791 |
| CACATCTG | 0.0871 |
| CGCATCCC | 0.0821 |

| Sequence | binding signal [normalized occupancy] |
| --- | --- |
| CCCATGCG | 0.138 |
| ACATCCGC | 0.0795 |
| AGTTTACA | 0.0773 |
| GACAAGAA | 0.0761 |
| GACGCGGC | 0.0758 |
| AATGAGTA | 0.077 |
| CCACATGA | 0.134 |
| ACCTCGTC | 0.0738 |
| AACACGTC | 0.0786 |
| CCGTGTGA | 0.0836 |
| ACTTTAAG | 0.0722 |
| CGAGCAGA | 0.0731 |
| ACGTGAGT | 0.0893 |
| CATATGGG | 0.103 |
| CAACATCG | 0.0784 |
| CTTGATGA | 0.0755 |
| ACATGAGA | 0.0971 |
| GACATGAC | 0.0811 |
| GGACCGAC | 0.0727 |
| ATGTGTCG | 0.0903 |
| CACACGCC | 0.0955 |
| CCTCCTCC | 0.0782 |
| CCTAAGGA | 0.0757 |
| CACACGAC | 0.0877 |
| CGCGTCGA | 0.0756 |

| Sequence | binding signal [normalized occupancy] |
| --- | --- |
| TCACATAA | 0.0812 |
| CACAAGAG | 0.0792 |
| CAGCATCC | 0.0746 |
| ATTCCACG | 0.0964 |
| GCCACGCC | 0.0925 |
| GCAAGCCA | 0.0722 |
| CTCGTGGA | 0.103 |
| AACTTATT | 0.0797 |
| GTATGGGA | 0.0804 |
| TAGATTGA | 0.0791 |
| CTGTGATC | 0.0728 |
| GATGTACA | 0.0827 |
| ACCTCATA | 0.0788 |
| ACGTGTGA | 0.105 |
| GCATGCCA | 0.108 |
| CCACCTTC | 0.0757 |
| ACTTTACC | 0.0744 |
| GCGTGTCC | 0.0957 |
| CAGCATAC | 0.0829 |
| ACACGCCT | 0.0971 |
| CCTGGGAC | 0.0732 |
| CTTTTCGA | 0.0725 |
| TCGTGAGA | 0.0809 |
| CAATTTGG | 0.0724 |
| GCAGAATA | 0.0753 |

| Sequence | binding signal [normalized occupancy] |
| --- | --- |
| ATGCATCA | 0.0872 |
| AACGTGCT | 0.115 |
| CGACGTGA | 0.0883 |
| ACACGTAT | 0.0833 |
| AACGAGGG | 0.0775 |
| CTACCACA | 0.0867 |
| CTGCATTC | 0.0735 |
| ACCCACGG | 0.0796 |
| CACGCCTG | 0.0966 |
| AGCCCTCC | 0.0723 |
| CTGTCGTA | 0.0747 |
| AATTTTTG | 0.0733 |
| GCGCGTGA | 0.106 |
| AGCATGCG | 0.124 |
| CCGAGTGC | 0.0748 |
| AGCACGTG | 1 |
| CAGCGTGC | 0.118 |
| CGGCATCC | 0.078 |
| CGTGTGTC | 0.0936 |
| CCTGCTAC | 0.0758 |
| ATGCATTC | 0.0908 |
| CAACGCTA | 0.0734 |
| GCGTGACA | 0.103 |
| CATTAAGA | 0.0765 |
| AGACATTG | 0.0768 |

| Sequence | binding signal [normalized occupancy] |
| --- | --- |
| AGGTCTCA | 0.074 |
| CATGGGAA | 0.0896 |
| AGAGGCAC | 0.0762 |
| GCACATAC | 0.0803 |
| CGCATGCA | 0.122 |
| AATTTGGG | 0.0765 |
| CACGTAGG | 0.0797 |
| CACGCGAG | 0.111 |
| ACATGGCG | 0.098 |
| ACGACGTC | 0.0746 |
| ATCCGTGG | 0.078 |
| CACTGCTG | 0.0746 |
| GAGGGGAA | 0.0755 |
| ACACATCT | 0.0851 |
| ATCATGGA | 0.0834 |
| AAAAACCA | 0.0806 |
| GTTCTCTA | 0.0731 |
| CCGTGAGG | 0.0784 |
| AGATGTGG | 0.0868 |
| AAATGTAT | 0.0812 |
| CGTACACA | 0.0813 |
| CAACGTAC | 0.0758 |
| TGGCTAAA | 0.074 |
| CACGTAAG | 0.0796 |
| ACCACCTA | 0.082 |

| Sequence | binding signal [normalized occupancy] |
| --- | --- |
| ACTTTTAT | 0.0748 |
| CTTGTGCC | 0.0778 |
| ACATGTTA | 0.0993 |
| CAACATGG | 0.0932 |
| CATGGTAA | 0.0939 |
| GATGCATC | 0.0787 |
| CAGTACTA | 0.0775 |
| GAACGTGA | 0.0801 |
| ATATGTTA | 0.0924 |
| TGCCAGAA | 0.0775 |
| ACCTCATG | 0.113 |
| GTGTGGGA | 0.0899 |
| AGCGTCGC | 0.0721 |
| ATGGTAGG | 0.0818 |
| AACATCTC | 0.0748 |
| CAAGGGAA | 0.0781 |
| AAGATCTT | 0.0757 |
| AAATGTAG | 0.0793 |
| AAAATCTC | 0.0762 |
| GATGGAAC | 0.0776 |
| CAGTAATA | 0.0775 |
| AACACGCG | 0.12 |
| AGGTGACC | 0.0766 |
| CTCATTCC | 0.0776 |
| TCACGCGA | 0.11 |

| Sequence | binding signal [normalized occupancy] |
| --- | --- |
| CACCATGG | 0.0885 |
| AGATGCAC | 0.0867 |
| CGTACTGA | 0.0729 |
| ATCGTTCG | 0.0755 |
| CGTGTGCC | 0.0918 |
| GCACCAGC | 0.0755 |
| AGTGCATG | 0.0988 |
| ACGTGTTA | 0.109 |
| CCATATGC | 0.1 |
| GACATGTC | 0.0872 |
| GTGGAATA | 0.0822 |
| AGTCATGC | 0.096 |
| GCACATGC | 0.159 |
| AGGCATTC | 0.0762 |
| ATCGCGTC | 0.0719 |
| ATCGCATA | 0.082 |
| ACCTAACC | 0.0792 |
| ATGTGGAC | 0.0955 |
| AACCACTA | 0.0774 |
| ACGCGTGC | 0.13 |
| AACACATA | 0.0823 |
| AACACGTA | 0.083 |
